About 79,000 compounds went through this panel and 15% of them were active in at least one assay; those are over-represented in the sample as a whole. The source made the active and inactive calls. Rule as the data show it: active = growth inhibition above about 70%; inactive = the rest.
Experiments:
[1] = NCI Yeast Anticancer Drug Screen. Data for the wt2 strain (AID 169);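 also: 0% = growth of vehicle-treated yeast cultures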; conditions: S. cerevisiae wt2 strain growth inhibition, stronger effect = higher value
How it was run: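 Steps: yeast strain treated with compound; growth recorded; inhibition calculated relative to cultures given vehicle alone.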

[2] = NCI Yeast Anticancer Drug Screen. Data for the mlh1 strain (AID 171);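 also: 0% = growth of vehicle-treated control cultures of the same strain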; conditions: S. cerevisiae mlh1 strain growth inhibition, stronger effect = higher value
How it was run: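 Yeast screen: mutant strain plus compound, growth scored against vehicle control wells.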

[3] = NCI Yeast Anticancer Drug Screen. Data for the sgs1 strain (AID 173);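 also: 0% = growth of vehicle-only control cultures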; conditions: S. cerevisiae sgs1 mutant, stronger effect = higher value
How it was run: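 Inhibition of yeast growth served as the measure. The mutant strain was treated with each compound, and growth was normalised to cultures receiving vehicle alone.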

[4] = NCI Yeast Anticancer Drug Screen. Data for the mlh1 rad18 strain (AID 175); conditions: S. cerevisiae mlh1 rad18 strain growth inhibition, stronger effect = higher value
How it was run: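 Compound-treated yeast growth, normalised to vehicle controls. Strain bears defined DNA repair mutations.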

[5] = NCI Yeast Anticancer Drug Screen. Data for the rad18 strain (AID 177); conditions: S. cerevisiae rad18 mutant growth inhibition, stronger effect = higher value
How it was run: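 Inhibition values reflect reduced yeast growth compared with vehicle-treated controls, using a strain engineered with a DNA damage repair defect.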

[6] = NCI Yeast Anticancer Drug Screen. Data for the rad52 strain (AID 147);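 also: 0% = growth of vehicle-treated control cultures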; conditions: S. cerevisiae rad52 mutant growth inhibition, stronger effect = higher value
How it was run: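 Genetically altered yeast (DNA damage repair defect) treated with compound; inhibition calculated relative to vehicle.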

[7] = NCI Yeast Anticancer Drug Screen. Data for the wt1 strain (AID 149);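 also: 0% = growth of vehicle-treated wt1 cultures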; conditions: S. cerevisiae wt1 strain (SPY 50644) growth inhibition, stronger effect = higher value
How it was run: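 Readout: yeast growth inhibition, normalised to vehicle controls, in the wt1 strain exposed to test compounds.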

[8] = NCI Yeast Anticancer Drug Screen. Data for the rad50EPP+ strain (AID 151);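 also: 0% = growth of vehicle-treated control cultures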; conditions: S. cerevisiae rad50 mutant strain, stronger effect = higher value
How it was run: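 Strain rad50EPP+; compound exposure; % growth inhibition vs vehicle.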

[9] = NCI Yeast Anticancer Drug Screen. Data for the mgt1 strain (AID 153); conditions: S. cerevisiae mgt1 mutant growth inhibition, stronger effect = higher value
How it was run: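 Read-out: yeast growth inhibition vs vehicle control. Strain mgt1, drawn from a panel altered in DNA damage repair or cell cycle control.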

[10] = NCI Yeast Anticancer Drug Screen. Data for the rad50 strain (AID 155);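 also: 0% = growth of vehicle-only cultures of the same strain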; conditions: S. cerevisiae rad50 strain growth inhibition, stronger effect = higher value
How it was run: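 Compounds were tested on a yeast strain with an engineered DNA damage repair alteration; the reported value is growth inhibition normalised to vehicle treatment.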

[11] = NCI Yeast Anticancer Drug Screen. Data for the mec2-1 strain (AID 157); conditions: S. cerevisiae mec2-1 strain, stronger effect = higher value
How it was run: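 Cells of the genetically defined mec2-1 yeast strain are incubated with test compound. Inhibition of growth is calculated against vehicle-treated controls.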

[12] = NCI Yeast Anticancer Drug Screen. Data for the rad14 strain (AID 159);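 also: 0% = growth of vehicle-treated control cultures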; conditions: S. cerevisiae rad14 strain growth inhibition, stronger effect = higher value
How it was run: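 Compound-treated yeast with a defined DNA-repair lesion; growth inhibition normalised to vehicle-treated cultures.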

[13] = NCI Yeast Anticancer Drug Screen. Data for the sgs1 mgt1 strain (AID 161);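 also: 0% = growth of cultures given vehicle only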; conditions: S. cerevisiae sgs1 mgt1 strain, stronger effect = higher value
How it was run: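 Test agents were incubated with a DNA-repair-mutant yeast strain. Growth was then read and compared against vehicle-treated controls.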

[14] = NCI Yeast Anticancer Drug Screen. Data for the CLN2oe strain (AID 163);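 also: 0% = growth of vehicle-only control cultures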; conditions: S. cerevisiae CLN2oe strain, stronger effect = higher value
How it was run: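 Strain altered in cell-cycle control, incubated with compound; growth compared to solvent-treated controls.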

[15] = NCI Yeast Anticancer Drug Screen. Data for the cln2 rad14 strain (AID 165);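 also: 0% = growth equal to vehicle treated cultures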; conditions: S. cerevisiae cln2 rad14 strain, stronger effect = higher value
How it was run: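 The screen exposed genetically defined yeast (cln2 rad14) to test compounds and scored growth inhibition relative to vehicle-treated controls.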

[16] = NCI Yeast Anticancer Drug Screen. Data for the bub3 strain (AID 167); conditions: S. cerevisiae bub3 mutant strain, stronger effect = higher value
How it was run: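 Growth of a checkpoint-deficient yeast mutant is measured after compound exposure. Values represent inhibition relative to vehicle.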

[17] = at 5.0 µM (retest, dose inferred, filed as 0.5)
[18] = at 50.0 µM (retest, dose inferred, filed as 5.0)

Measured: growth inhibition

O=C(O)CCCc1cc(I)c(N(CCCl)CCCl)c(I)c1
inactive: [1]; at 1.2 µM -13% | [1]; at 3.7 µM -14% | [1]; at 11.0 µM -19% | [2]; at 1.2 µM -50% | [2]; at 3.7 µM -29% | [2]; at 11.0 µM -38% | [3]; at 1.2 µM -40% | [3]; at 3.7 µM -46% | [3]; at 11.0 µM -24% | [4]; [17] 25% | [4]; at 50.0 µM 69.3% | [5]; at 1.2 µM -63% | [5]; at 3.7 µM -50% | [5]; at 11.0 µM -13%
active: [1]; at 33.0 µM 91% | [1]; at 100.0 µM 97% | [2]; at 33.0 µM 85% | [2]; at 100.0 µM 95% | [3]; at 33.0 µM 88% | [3]; at 100.0 µM 96% | [4]; [18] 98% | [5]; at 33.0 µM 76% | [5]; at 100.0 µM 93%

COc1cccc2c1C(=O)c1c(O)c3c(c(O)c1C2=O)C[C@@](O)(C(C)=O)C[C@@H]3OC1CC(N)C(OC2CC(O)C(O)C(C)O2)C(C)O1 (some centres undefined)
inactive: [6]; at 1.2 µM 16% | [6]; at 3.7 µM 12% | [6]; at 11.0 µM 15% | [6]; at 33.0 µM 27% | [6]; at 100.0 µM 59% | [7]; at 1.2 µM -26% | [7]; at 3.7 µM -25% | [7]; at 11.0 µM -7% | [7]; at 33.0 µM -15% | [7]; at 100.0 µM -2% | [8]; at 1.2 µM 11% | [8]; at 3.7 µM 8% | [8]; at 11.0 µM 10% | [8]; at 33.0 µM 18% | [8]; at 100.0 µM 38% | [9]; at 1.2 µM -22% | [9]; at 3.7 µM -22% | [9]; at 11.0 µM -18% | [9]; at 33.0 µM -14% | [9]; at 100.0 µM -17% | [10]; at 1.2 µM 1% | [10]; at 3.7 µM 10% | [10]; [17] 36% | [10]; at 11.0 µM 17% | [10]; at 33.0 µM 28% | [10]; at 100.0 µM 59% | [11]; at 1.2 µM -25% | [11]; at 3.7 µM -20% | [11]; [17] 5% | [11]; at 11.0 µM -24% | [11]; at 33.0 µM -17% | [11]; [18] 33% | [11]; at 50.0 µM 49.1% | [11]; at 100.0 µM -8% | [12]; at 1.2 µM -10% | [12]; at 3.7 µM -11% | [12]; at 11.0 µM -9% | [12]; at 33.0 µM -1% | [12]; at 100.0 µM 15% | [13]; [17] 14% | [13]; [18] 44% | [13]; at 50.0 µM 39.8% | [14]; at 1.2 µM -14% | [14]; at 3.7 µM -10% | [14]; at 11.0 µM -12% | [14]; at 33.0 µM -6% | [14]; at 100.0 µM 6% | [15]; [17] 19% | [15]; at 50.0 µM 57.8% | [16]; at 1.2 µM -30% | [16]; at 3.7 µM -26% | [16]; [17] 4% | [16]; at 11.0 µM -31% | [16]; at 33.0 µM -23% | [16]; [18] 37% | [16]; at 50.0 µM 42.4% | [16]; at 100.0 µM -6% | [1]; at 1.2 µM -57% | [1]; at 3.7 µM -65% | [1]; at 11.0 µM -54% | [1]; at 33.0 µM -28% | [1]; at 100.0 µM 2% | [2]; at 1.2 µM -25% | [2]; at 3.7 µM -15% | [2]; at 11.0 µM -17% | [2]; at 33.0 µM -6% | [2]; at 100.0 µM -3% | [3]; at 1.2 µM -2% | [3]; at 3.7 µM -4% | [3]; at 11.0 µM -11% | [3]; at 33.0 µM -8% | [3]; at 100.0 µM 0% | [4]; [17] 18% | [4]; [18] 48% | [4]; at 50.0 µM 51.3% | [5]; at 1.2 µM -8% | [5]; at 3.7 µM -17% | [5]; at 11.0 µM -32% | [5]; at 33.0 µM -21% | [5]; at 100.0 µM -2%
active: [10]; [18] 83% | [10]; at 50.0 µM 76.8% | [15]; [18] 78%

O=[N+]([O-])c1ccc(N2CCC(CCCC3CCN(c4ccc([N+](=O)[O-])cc4[N+](=O)[O-])CC3)CC2)c([N+](=O)[O-])c1
active: [9]; at 100.0 µM 77% | [10]; [17] 98% | [10]; [18] 99% | [10]; at 50.0 µM 75% | [11]; [17] 99% | [11]; [18] 99% | [13]; at 50.0 µM 87.5% | [16]; at 50.0 µM 84.3% | [4]; [17] 99% | [4]; [18] 99%
inactive: [6]; at 1.2 µM -24% | [6]; at 3.7 µM -17% | [6]; at 11.0 µM -7% | [6]; at 33.0 µM 0% | [6]; at 100.0 µM 20% | [7]; at 1.2 µM -6% | [7]; at 3.7 µM -1% | [7]; at 11.0 µM 5% | [7]; at 33.0 µM 11% | [7]; at 100.0 µM 11% | [8]; at 1.2 µM -6% | [8]; at 3.7 µM -14% | [8]; at 11.0 µM -17% | [8]; at 33.0 µM -4% | [8]; at 100.0 µM 18% | [9]; at 1.2 µM -18% | [9]; at 3.7 µM -4% | [9]; at 11.0 µM 0% | [9]; at 33.0 µM 10% | [10]; at 1.2 µM 7% | [10]; at 3.7 µM 1% | [10]; at 11.0 µM 4% | [10]; at 33.0 µM 12% | [10]; at 100.0 µM 31% | [11]; at 1.2 µM -35% | [11]; at 3.7 µM -27% | [11]; at 11.0 µM -22% | [11]; at 33.0 µM -20% | [11]; at 50.0 µM 48.5% | [11]; at 100.0 µM -8% | [12]; at 1.2 µM -32% | [12]; at 3.7 µM -27% | [12]; at 11.0 µM -13% | [12]; at 33.0 µM -16% | [12]; at 100.0 µM 19% | [13]; [17] -41% | [13]; [18] 51% | [14]; at 1.2 µM -8% | [14]; at 3.7 µM -3% | [14]; at 11.0 µM 3% | [14]; at 33.0 µM -19% | [14]; at 100.0 µM 7% | [15]; [17] 10% | [15]; [18] 50% | [15]; at 50.0 µM 46.2% | [16]; at 1.2 µM -17% | [16]; at 3.7 µM -24% | [16]; [17] 6% | [16]; at 11.0 µM -32% | [16]; at 33.0 µM -6% | [16]; [18] 47% | [16]; at 100.0 µM -4% | [1]; at 1.2 µM -15% | [1]; at 3.7 µM -21% | [1]; at 11.0 µM -9% | [1]; at 33.0 µM 8% | [1]; at 100.0 µM 39% | [2]; at 1.2 µM -19% | [2]; at 3.7 µM -25% | [2]; at 11.0 µM -21% | [2]; at 33.0 µM -24% | [2]; at 100.0 µM 32% | [3]; at 1.2 µM -24% | [3]; at 3.7 µM -17% | [3]; at 11.0 µM -15% | [3]; at 33.0 µM 21% | [3]; at 100.0 µM 52% | [4]; at 50.0 µM 68.3% | [5]; at 1.2 µM -24% | [5]; at 3.7 µM -25% | [5]; at 11.0 µM -14% | [5]; at 33.0 µM -5% | [5]; at 100.0 µM 4%

Source: PubChem BioAssay (NCI)
